Assay results as given in PubChem BioAssay (Tox21).
Inconclusive results are not listed. Active and inactive are the calls of the source. Unless noted, the call rests on the fitted dose curve; in most records, active means well fitted curve in the direction sought with a large enough effect in the repeat runs; inconclusive means weak or mixed curves; inactive means no such curve, though single readings can be large; an effect the other way counts as inactive or inconclusive.

Legend:
[1] = biological target: Thyrotropin receptor (Homo sapiens) (UniProt P16473); assay: qHTS assay to identify small molecule agonists of the thyroid stimulating hormone receptor (TSHR) signaling pathway (AID 1224843; calls by dose curve; further: nearly all actives have a fitted effect of over 45% in size)
Sequence of Thyrotropin receptor (Homo sapiens) (P16473 whole entry, looked up): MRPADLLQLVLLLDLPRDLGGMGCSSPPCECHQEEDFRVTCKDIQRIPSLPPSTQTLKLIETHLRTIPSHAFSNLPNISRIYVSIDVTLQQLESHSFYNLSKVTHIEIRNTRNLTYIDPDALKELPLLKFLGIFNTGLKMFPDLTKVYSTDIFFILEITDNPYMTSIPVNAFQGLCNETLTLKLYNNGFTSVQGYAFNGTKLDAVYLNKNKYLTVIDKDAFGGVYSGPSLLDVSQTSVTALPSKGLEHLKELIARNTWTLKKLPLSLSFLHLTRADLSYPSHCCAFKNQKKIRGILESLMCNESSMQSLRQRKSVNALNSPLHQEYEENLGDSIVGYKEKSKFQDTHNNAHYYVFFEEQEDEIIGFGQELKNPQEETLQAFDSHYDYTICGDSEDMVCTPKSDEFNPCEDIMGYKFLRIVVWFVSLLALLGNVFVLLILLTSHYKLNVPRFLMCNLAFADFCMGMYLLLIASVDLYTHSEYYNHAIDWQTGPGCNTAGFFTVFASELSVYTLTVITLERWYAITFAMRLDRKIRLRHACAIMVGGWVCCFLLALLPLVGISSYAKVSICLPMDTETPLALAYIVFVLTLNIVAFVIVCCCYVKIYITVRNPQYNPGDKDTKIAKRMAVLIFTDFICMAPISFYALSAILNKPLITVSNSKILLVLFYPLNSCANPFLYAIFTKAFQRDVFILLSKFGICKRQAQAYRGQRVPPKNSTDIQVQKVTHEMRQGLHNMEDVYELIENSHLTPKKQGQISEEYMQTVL
Outline: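 Using 15 concentrations per compound in triplicate, cAMP production was monitored in TSHR-HEK293 cells after 30 min compound incubation at RT; HTRF reagents followed, with fluorescence intensity recorded after 1 h.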

[2] = qHTS assay to identify small molecule agonists of the hypoxia (HIF-1) signaling pathway - cell viability counter screen (AID 1224844; calls by dose curve; further: nearly all actives have a fitted effect of over 50% in size)
Outline: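 Cytotoxicity was measured in parallel with the HRE-driven beta-lactamase readout: after 17 hrs of compound exposure at 37C, HRE-bla ME-180 cells received CellTiter-Glo and luminescence was recorded 30 min later.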

[3] = qHTS assay to identify small molecule agonists of H2AX (AID 1224845; active means well fitted activation curve with a large enough effect in the signal ratio in the repeat runs, not every such curve was filed as active; the % refers to the signal ratio)
Outline: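 Wild-type CHO-K1 cells plated overnight, then exposed 3 hr at 37C to compounds at 15 concentrations (0.76% DMSO). Lysed, then HTRF anti-pH2AX(S139)-cryptate/anti-H2AX-d2 detection after 24 hr at room temperature; emissions 665 and 620 nm.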

[4] = qHTS assay to identify small molecule agonists of the hypoxia (HIF-1) signaling pathway (AID 1224846; active means well fitted activation curve with a large enough effect in the signal ratio in the repeat runs, not every such curve was filed as active; the % refers to the signal ratio)
Outline: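 Compounds from the Tox21 10K library, dissolved in DMSO, are tested for induction of a hypoxia response element–controlled beta-lactamase reporter in ME-180 cells. Exposure lasts 17 hrs at 37C after a 5 hr settling period, followed by CCF4-AM FRET substrate.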

[5] = qHTS assay to identify small molecule agonists of H2AX - cell viability counter screen (AID 1224847; calls by dose curve; further: top concentration of the series differs between compounds; nearly all actives have a fitted effect of over 30% in size)
Outline: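 Counter-screen for viability: CellTiter-Glo ATP luminescence read after 3 h compound treatment (15-point titration, 0.76% DMSO final) of CHO-K1 cells at 37C, with 30 min room-temperature reagent incubation.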

[6] = qHTS assay to identify small molecule antagonists of the estrogen related receptor (ERR) signaling pathway from Tox21 library (AID 1224848); further: nearly all actives have a fitted effect of over 50% in size
Outline: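 Tox21 10K compounds in DMSO tested for ERR pathway antagonism in NTP's ERR cell line; 18 h, 37 C exposure; ONE-Glo luminescence.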

[7] = qHTS assay to identify small molecule agonists of the estrogen related receptor (ERR) signaling pathway from Tox21 library (AID 1224849; calls by dose curve; further: nearly all actives have a fitted effect of over 15% in size); settings: ERR reporter cell line, ONE-Glo luciferase, 18 h; at 92.4 µM (top of the series) unless noted
Outline: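 Cells carrying the ERR reporter were plated and allowed to settle for 6 h, exposed to library compounds for 18 h at 37 C, then lysed with ONE-Glo and luminescence measured.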

[8] = qHTS RealTime-Glo MT Cell Viability Assay in HepG2 cells - 24 hour (AID 1224867); further: nearly all actives have a fitted effect of over 50% in size
Outline: (§1)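 HepG2 cells were seeded at 600 cells/well together with NanoLuc luciferase and a cell-permeant prosubstrate, preincubated 5 h at 37 C/5% CO2, then pin-dosed with compounds in DMSO. Nonlytic luminescence from viable cells was read at each time point.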

[9] = qHTS RealTime-Glo MT Cell Viability Assay in HEK293 cells - 32 hour (AID 1224868); further: top concentration of the series differs between compounds; nearly all actives have a fitted effect of over 50% in size
Outline: (§2)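 HEK293 cells were seeded at 600 cells/well together with NanoLuc luciferase and cell-permeant prosubstrate, preincubated 5 h at 37 C/5% CO2, then given compound in DMSO by pintool. Luminescence from viable-cell prosubstrate reduction was read repeatedly over 40 h.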

[10] = A CellTox Green Cytotoxicity Assay to monitor cytotoxicity in HEK293 cells - 0 hour (AID 1224869); further: nearly all actives have a fitted effect of over 50% in size
Outline: (§3)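 Cells (HEK293, 600/well) and dye reagent are dispensed together. After 5 h at 37 C, 23 nL compound is pinned in. Plates stay at 37 C for 40 h with fluorescence read at 0h, 8h, 16h, 24h, 32h and 40h.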

[11] = qHTS RealTime-Glo MT Cell Viability Assay in HepG2 cells - 40 hour (AID 1224870); further: nearly all actives have a fitted effect of over 50% in size
Outline: (§4)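 HepG2 cells mixed with RealTime-Glo MT reagents (NanoLuc plus cell-permeant prosubstrate) were seeded at 600 cells/well, incubated 5 h at 37 C/5% CO2, then pinned with compounds in DMSO; nonlytic luminescence tracked viability during 40 h treatment.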

[12] = A CellTox Green Cytotoxicity Assay to monitor cytotoxicity in HEK293 cells - 40 hour (AID 1224871); further: nearly all actives have a fitted effect of over 45% in size
Outline: as §3

[13] = qHTS RealTime-Glo MT Cell Viability Assay in HepG2 cells - 8 hour (AID 1224873); further: nearly all actives have a fitted effect of over 55% in size
Outline: as §4

[14] = qHTS RealTime-Glo MT Cell Viability Assay in HEK293 cells - 40 hour (AID 1224874); settings: RealTime-Glo luminescence; max response: hits give low values; further: nearly all actives have a fitted effect of over 50% in size
Outline: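 Real-time viability in HEK293: signal arises when living cells convert a prosubstrate for NanoLuc in the medium, so luminescence tracks viable cell number. Compound (23 nL, DMSO) added 5 h post-seeding; kinetic reads at 0–40 h, 37 C.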

[15] = A CellTox Green Cytotoxicity Assay to monitor cytotoxicity in HEK293 cells - 24 hour (AID 1224875); further: nearly all actives have a fitted effect of over 45% in size
Outline: as §3

[16] = A CellTox Green Cytotoxicity Assay to monitor cytotoxicity in HepG2 cells - 16 hour (AID 1224876); further: nearly all actives have a fitted effect of over 45% in size
Outline: (§5)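 Cells and non-lytic dye reagent are dispensed together (600 HepG2 cells/well) and incubated 5 h before DMSO compound transfer. Kinetic fluorescence is then recorded in the same wells during 40 h at 37 C.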

[17] = qHTS RealTime-Glo MT Cell Viability Assay in HepG2 cells - 32 hour (AID 1224877); further: nearly all actives have a fitted effect of over 55% in size
Outline: as §1

[18] = A CellTox Green Cytotoxicity Assay to monitor cytotoxicity in HepG2 cells - 24 hour (AID 1224878); further: nearly all actives have a fitted effect of over 45% in size
Outline: as §5

[19] = A CellTox Green Cytotoxicity Assay to monitor cytotoxicity in HepG2 cells - 40 hour (AID 1224879); further: nearly all actives have a fitted effect of over 40% in size
Outline: as §5

[20] = qHTS RealTime-Glo MT Cell Viability Assay in HEK293 cells - 16 hour (AID 1224872)
Outline: as §2
On the % scale 0 is the no-effect control and ±100 the full control effect.

O=C1O[C@@H]2[C@@H](O)[C@H](O)O[C@@H]2[C@H]1O
inactive: Potency [1] | outcome [2] | outcome [3] | outcome [4] | Potency [5] | Potency [6] | activity change, positive = activation [7] -1.02% | outcome [8] | Potency [9] | outcome [10] | outcome [11] | Potency [12] | outcome [13] | max response [14] -0.399% | outcome [15] | outcome [16] | outcome [17] | outcome [18]

CCCCCCCC/C=C\CCCCCCCC(=O)OCCCC
inactive: activation [1] 1.53% [at 19 µM] | activity change, negative = cytotoxicity [2] -10.5% [at 15.8 µM] | activation (H2AX phosphorylation) [3] 4.47% [at 31.6 µM] | activation [4] -1.44% [at 15.8 µM] | activity change, negative = cytotoxicity [5] -0.831% [at 31.6 µM] | activity, negative = inhibition [6] 0.129% [at 19 µM] | activity change, positive = activation [7] 0.0665% [at 19 µM] | activity change, negative = cytotoxicity [8] 2.67% [at 15.8 µM] | cytotoxicity [10] -14.5% [at 15.8 µM] | activity change, negative = cytotoxic [11] 12.2% [at 15.8 µM] | cytotoxicity increase [12] -33.9% [at 15.8 µM] | viability change, negative = cytotoxic [13] -0.413% [at 15.8 µM] | activity change [15] -32.5% [at 15.8 µM] | activity change, negative = cytotoxic [17] 6.1% [at 15.8 µM] | cytotoxicity [18] -11.8% [at 15.8 µM] | cytotoxicity increase [19] -13.9% [at 15.8 µM]

Cc1ccc(S(=O)(=O)O)c(C)c1
inactive: Potency [1] | outcome [2] | outcome [3] | outcome [4] | Potency [5] | Potency [6] | activity change, positive = activation [7] 16.9% | outcome [8] | Potency [9] | outcome [10] | Potency [12] | Potency [20] | outcome [13] | max response [14] 3.15% | outcome [15] | outcome [17] | outcome [18] | Potency [19]

CN(C)c1ccc(C=O)cc1
inactive: Potency [1] | outcome [2] | outcome [3] | outcome [4] | Potency [5] | Potency [6] | activity change, positive = activation [7] 0.183% | outcome [8] | outcome [10] | outcome [11] | Potency [12] | outcome [13] | max response [14] 14.8% | outcome [15] | outcome [16] | outcome [17] | outcome [18] | Potency [19]

Cc1cccc(C)c1OCC(C)N (configuration not stated)
inactive: Potency [1] | outcome [2] | outcome [3] | outcome [4] | Potency [5] | Potency [6] | activity change, positive = activation [7] -2% [at 42.5 µM] | outcome [8] | Potency [9] | outcome [10] | Potency [12] | Potency [20] | outcome [13] | max response [14] 2.76% | outcome [15] | outcome [16] | outcome [18] | Potency [19]

O=S(O)(O)=S
inactive: activation [1] 8.08% [at 8.39 µM] | activity change, negative = cytotoxicity [2] -1.07% [at 6.97 µM] | activation (H2AX phosphorylation) [3] 2.44% [at 14 µM] | activation [4] -1% [at 7.01 µM] | activity change, negative = cytotoxicity [5] 0.0189% [at 14 µM] | activity, negative = inhibition [6] 8.94% [at 8.39 µM] | activity change, positive = activation [7] 4.43% [at 8.39 µM] | activity change, negative = cytotoxicity [8] 4.23% [at 6.97 µM] | activity change, negative = cytotoxic [9] 0.732% [at 6.97 µM] | cytotoxicity [10] 0.0066% [at 6.97 µM] | activity change, negative = cytotoxic [11] 5.36% [at 6.97 µM] | cytotoxicity increase [12] -0.26% [at 6.97 µM] | activity change, negative = cytotoxicity [20] 0.498% [at 6.97 µM] | viability change, negative = cytotoxic [13] 0.222% [at 6.97 µM] | max response [14] 0.994% | activity change [15] -0.341% [at 6.97 µM] | cytotoxicity increase [16] -0.212% [at 6.97 µM] | cytotoxicity [18] -1.5% [at 6.97 µM]

COP(=O)(OC)OC(c1ccc(Cl)cc1)P(=O)(OC)OC (configuration not stated)
inactive: Potency [1] | outcome [2] | outcome [3] | outcome [4] | Potency [5] | Potency [6] | activity change, positive = activation [7] 1.9% [at 42.5 µM] | outcome [8] | Potency [9] | outcome [10] | Potency [12] | Potency [20] | outcome [13] | max response [14] 4.98% | outcome [15] | outcome [18] | Potency [19]

O=C(CS(=O)Cc1ccco1)NC/C=C\COc1cc(CN2CCCCC2)ccn1 (configuration not stated)
inactive: Potency [1] | outcome [2] | outcome [3] | outcome [4] | Potency [5] | Potency [6] | activity change, positive = activation [7] 7.25% [at 42.5 µM] | outcome [8] | Potency [9] | outcome [10] | outcome [11] | Potency [12] | Potency [20] | outcome [13] | max response [14] -0.682% | outcome [15] | outcome [16] | outcome [17] | outcome [18]

CC(C)=CCOC(=O)c1ccccc1
inactive: Potency [1] | outcome [2] | outcome [3] | outcome [4] | Potency [5] | Potency [6] | activity change, positive = activation [7] 2.82% | outcome [8] | Potency [9] | outcome [10] | outcome [11] | Potency [20] | outcome [13] | max response [14] -0.369% | outcome [15] | outcome [17]

CC(=O)/C=C/C1C(C)=CCC(C)C1(C)C (configuration not stated)
inactive: Potency [1] | outcome [2] | outcome [3] | outcome [4] | Potency [5] | Potency [6] | activity change, positive = activation [7] -6.15% | outcome [8] | outcome [10] | outcome [11] | Potency [12] | Potency [20] | outcome [13] | max response [14] 1.21% | outcome [15] | outcome [16] | outcome [17] | outcome [18] | Potency [19]

CCCC/C=C\CCCCCCCCCC=O
inactive: Potency [1] | outcome [2] | outcome [3] | outcome [4] | Potency [5] | Potency [6] | activity change, positive = activation [7] 2.29% | outcome [8] | Potency [9] | outcome [10] | outcome [11] | Potency [12] | Potency [20] | outcome [13] | max response [14] -10.9% | outcome [15] | outcome [16] | outcome [17] | outcome [18] | Potency [19]

COc1ccc(Br)c(C)c1
inactive: Potency [1] | outcome [2] | outcome [3] | outcome [4] | Potency [5] | activity change, positive = activation [7] -0.068% | outcome [8] | outcome [10] | outcome [11] | Potency [12] | Potency [20] | outcome [13] | max response [14] 4.1% | outcome [15] | outcome [17] | outcome [18] | Potency [19]

Cc1ccc2c(c1)OCC(=O)CO2
inactive: Potency [1] | outcome [2] | outcome [3] | outcome [4] | Potency [5] | Potency [6] | outcome [8] | Potency [9] | outcome [10] | outcome [11] | Potency [12] | Potency [20] | outcome [13] | max response [14] -8.18% | outcome [15] | outcome [16] | outcome [17] | outcome [18]
